Results: PubChem BioAssay AID1159580 (chemical genetic matrix, 2015)
Where “and” joins values, the source holds several entries; their conditions need not be identical. Identical values can stand only once. Out of some 5,500 compounds screened, about 2,000 (36%) were called active. Another 18% or so got no clear call; they are omitted. Rule as the data show it: active = normalized growth mostly below about 0.91 (no sharp cut-off); inconclusive = no clear call, values can overlap the other calls; inactive = mostly above about 0.92. The list shows a part of the results.

Experiment: chemical genetic growth profiling, strain panel (AID 1159580);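 also: tested at 20 µM; growth read once vehicle control cultures reached saturation at 30 °C; 1 = growth at the plate median or of vehicle wells; lower values mean less growth of the strain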
Conditions: growth OD

Measured: normalized growth

NCCS
inactive: S. cerevisiae deletion strains, locus YJR075W, strain HOC1, stronger effect = lower value 1.01 | S. cerevisiae deletion strains, locus YKL009W, strain mrt4, stronger effect = lower value 0.998 | S. cerevisiae deletion strains, locus YKL068W, stronger effect = lower value 1 | S. cerevisiae deletion strains, locus YKL085W, strain MDH1 (second series), stronger effect = lower value 1.01 | S. cerevisiae deletion strains, locus YKL085W, strain MDH1, stronger effect = lower value 1.01 | S. cerevisiae deletion strains, locus YKL160W, strain elf1, stronger effect = lower value 0.986 | S. cerevisiae deletion strains, locus YKL190W, strain CNB1, stronger effect = lower value 1.01 | S. cerevisiae deletion strains, locus YKR001C, strain vps1, stronger effect = lower value 1.01 | S. cerevisiae deletion strains, locus YKR026C, strain gcn3, stronger effect = lower value 0.947 | S. cerevisiae deletion strains, locus YKR091W, strain srl3, stronger effect = lower value 0.991 | S. cerevisiae deletion strains, locus YLL001W, strain dnm1, stronger effect = lower value 1 | S. cerevisiae deletion strains, locus YLL026W, stronger effect = lower value 0.996 | S. cerevisiae deletion strains, locus YLL041C, strain sdh2, stronger effect = lower value 0.998 | S. cerevisiae deletion strains, locus YLR027C, strain aat2, stronger effect = lower value 0.984 | S. cerevisiae deletion strains, locus YLR039C, strain RIC1, stronger effect = lower value 1.05 | S. cerevisiae deletion strains, locus YLR058C, strain SHM2, stronger effect = lower value 1.02 | S. cerevisiae deletion strains, locus YLR102C, strain apc9, stronger effect = lower value 1.01 | S. cerevisiae deletion strains, locus YLR113W, strain HOG1, stronger effect = lower value 0.996 | S. cerevisiae deletion strains, locus YLR221C, strain rsa3, stronger effect = lower value 0.992 | S. cerevisiae deletion strains, locus YLR258W, strain gsy2, stronger effect = lower value 0.998 | S. cerevisiae deletion strains, locus YLR262C, strain YPT6 (second series), stronger effect = lower value 0.953 | S. cerevisiae deletion strains, locus YLR262C, strain YPT6, stronger effect = lower value 1.03 | S. cerevisiae deletion strains, locus YLR268W, strain sec22, stronger effect = lower value 1.01 | S. cerevisiae deletion strains, locus YLR320W, strain mms22, stronger effect = lower value 0.985 | S. cerevisiae deletion strains, locus YLR330W, strain CHS5, stronger effect = lower value 1.01 | S. cerevisiae deletion strains, locus YLR342W, strain FKS1 (second series), stronger effect = lower value 1.04 | S. cerevisiae deletion strains, locus YLR342W, strain FKS1, stronger effect = lower value 0.969 | S. cerevisiae deletion strains, locus YLR357W, strain rsc2, stronger effect = lower value 0.962 | S. cerevisiae deletion strains, locus YLR370C, strain arc18, stronger effect = lower value 0.989 | S. cerevisiae deletion strains, locus YLR371W, strain rom2, stronger effect = lower value 1.02 | S. cerevisiae deletion strains, locus YLR384C, strain iki3, stronger effect = lower value 0.999 | S. cerevisiae deletion strains, locus YLR418C, strain cdc73, stronger effect = lower value 1.03 | S. cerevisiae deletion strains, locus YML016C, strain PPZ1, stronger effect = lower value 1.02 | S. cerevisiae deletion strains, locus YML032C, strain rad52, stronger effect = lower value 1.02 | S. cerevisiae deletion strains, locus YML120C, strain ndi1, stronger effect = lower value 0.988 | S. cerevisiae deletion strains, locus YML124C, strain tub3, stronger effect = lower value 1.02 | S. cerevisiae deletion strains, locus YMR058W, strain fet3, stronger effect = lower value 0.985 | S. cerevisiae deletion strains, locus YMR078C, strain ctf18, stronger effect = lower value 1.01 | S. cerevisiae deletion strains, locus YMR125W, strain sto1, stronger effect = lower value 0.968 | S. cerevisiae deletion strains, locus YMR129W, stronger effect = lower value 1.01 | S. cerevisiae deletion strains, locus YMR205C, strain PFK2, stronger effect = lower value 0.983 | S. cerevisiae deletion strains, locus YMR223W, strain ubp8, stronger effect = lower value 1.01 | S. cerevisiae deletion strains, locus YMR231W, strain pep5, stronger effect = lower value 0.999 | S. cerevisiae deletion strains, locus YMR263W, strain SAP30, stronger effect = lower value 1.01 and 0.99 | S. cerevisiae deletion strains, locus YMR307W, strain GAS1, stronger effect = lower value 1.02 | S. cerevisiae deletion strains, locus YNL067W, strain RPL9B, stronger effect = lower value 1.01 | S. cerevisiae deletion strains, locus YNL071W, strain lat1, stronger effect = lower value 0.956 | S. cerevisiae deletion strains, locus YNL128W, strain TEP1, stronger effect = lower value 1.01 | S. cerevisiae deletion strains, locus YNL153C, strain GIM3, stronger effect = lower value 1.01 | S. cerevisiae deletion strains, locus YNL175C, strain NOP13, stronger effect = lower value 1 | S. cerevisiae deletion strains, locus YNL183C, strain NPR1, stronger effect = lower value 0.981 | S. cerevisiae deletion strains, locus YNL197C, strain WHI3, stronger effect = lower value 1.01 | S. cerevisiae deletion strains, locus YNL209W, strain ssb2, stronger effect = lower value 0.989 | S. cerevisiae deletion strains, locus YNL224C, strain SQS1, stronger effect = lower value 1 | S. cerevisiae deletion strains, locus YNL233W, strain BNI4, stronger effect = lower value 1.02 | S. cerevisiae deletion strains, locus YNL248C, strain rpa49, stronger effect = lower value 0.983 | S. cerevisiae deletion strains, locus YNL250W, strain rad50, stronger effect = lower value 1.02 | S. cerevisiae deletion strains, locus YNL271C, strain bni1, stronger effect = lower value 1.01 | S. cerevisiae deletion strains, locus YNL298W, strain CLA4, stronger effect = lower value 1.03 | S. cerevisiae deletion strains, locus YNL307C, strain MCK1, stronger effect = lower value 1.02 | S. cerevisiae deletion strains, locus YNL322C, strain KRE1 (second series), stronger effect = lower value 0.979 | S. cerevisiae deletion strains, locus YNL322C, strain KRE1, stronger effect = lower value 1.01 and 1.02 | S. cerevisiae deletion strains, locus YNR049C, strain mso1, stronger effect = lower value 0.972 | S. cerevisiae deletion strains, locus YNR052C, strain pop2, stronger effect = lower value 1.01 | S. cerevisiae deletion strains, locus YOL006C, strain TOP1, stronger effect = lower value 1.04 | S. cerevisiae deletion strains, locus YOL012C, strain htz1 1.32 | S. cerevisiae deletion strains, locus YOL147C, strain pex11, stronger effect = lower value 1.02 | S. cerevisiae deletion strains, locus YOR001W, strain rrp6, stronger effect = lower value 0.992 | S. cerevisiae deletion strains, locus YOR061W, strain CKA2, stronger effect = lower value 1.02 | S. cerevisiae deletion strains, locus YOR069W, strain VPS5, stronger effect = lower value 1.01 | S. cerevisiae deletion strains, locus YOR070C, strain gyp1, stronger effect = lower value 0.982 | S. cerevisiae deletion strains, locus YOR080W, strain dia2, stronger effect = lower value 0.984 | S. cerevisiae deletion strains, locus YOR083W, strain WHI5 (second series), stronger effect = lower value 1.02 | S. cerevisiae deletion strains, locus YOR083W, strain WHI5, stronger effect = lower value 0.983 | S. cerevisiae deletion strains, locus YOR106W, strain vam3, stronger effect = lower value 0.969 | S. cerevisiae deletion strains, locus YOR136W, strain idh2, stronger effect = lower value 1.02 | S. cerevisiae deletion strains, locus YOR144C, strain elg1, stronger effect = lower value 1.02 | S. cerevisiae deletion strains, locus YOR184W, strain ser1, stronger effect = lower value 0.999 | S. cerevisiae deletion strains, locus YOR231W, strain MKK1, stronger effect = lower value 1.02 | S. cerevisiae deletion strains, locus YOR265W, strain rbl2, stronger effect = lower value 0.997 | S. cerevisiae deletion strains, locus YOR270C, strain vph1, stronger effect = lower value 0.995 | S. cerevisiae deletion strains, locus YOR290C, strain snf2, stronger effect = lower value 0.982 | S. cerevisiae deletion strains, locus YOR316C, strain cot1, stronger effect = lower value 1.02 | S. cerevisiae deletion strains, locus YPL051W, strain arl3, stronger effect = lower value 1 | S. cerevisiae deletion strains, locus YPL055C, strain LGE1, stronger effect = lower value 1.01 | S. cerevisiae deletion strains, locus YPL078C, strain atp4, stronger effect = lower value 0.988 | S. cerevisiae deletion strains, locus YPL106C, strain sse1, stronger effect = lower value 0.957 | S. cerevisiae deletion strains, locus YPL240C, strain hsp82, stronger effect = lower value 0.992 | S. cerevisiae deletion strains, locus YPL241C, strain CIN2, stronger effect = lower value 1.01 and 1 | S. cerevisiae deletion strains, locus YPL256C, strain CLN2, stronger effect = lower value 1.08 | S. cerevisiae deletion strains, locus YPR119W, strain clb2, stronger effect = lower value 1.01 | S. cerevisiae deletion strains, locus YPR141C, strain kar3, stronger effect = lower value 1.03 | S. cerevisiae deletion strains, locus YPR163C, strain tif3, stronger effect = lower value 1.02 | S. cerevisiae deletion strains, locus YPR167C, strain met16, stronger effect = lower value 1.01 | S. cerevisiae deletion strains, strain wtn01, stronger effect = lower value 1.09 | S. cerevisiae strains, strain wild type, stronger effect = lower value 1
